# Compound activity deposited in PubChem by National Center for Advancing Translational Sciences (NCATS).
# The entries come from a sample that favours hits as a whole.
# Menin-MLL FL inh: displaces fluorescein MLL peptide from human menin. Fluorescence polarization, fluorescein-MLL peptide displacement from menin. FP activity change, % at 61.4 µM. 290,000 tested, under 10 active; active means well fitted curve in the direction sought with a large enough effect in the polarisation, not every such curve was filed as active; inconclusive means small, poorly fitted or top-dose-only effect, or effect the other way, or a change in a side signal; inactive means no such curve, though single readings can be large or run the other way; the % refers to the polarisation; further: % of control where 0% means no effect
# ClpP mod: qHTS Assay for Activators of ClpP; ATP-dependent Clp protease proteolytic subunit (Bacillus subtilis (strain 168)), P80244; Potency, µM (doses to about 57.5 µM), for inactives: at the top dose activity change, negative = active; purified B. subtilis ClpP, FRET peptide cleavage, 20 min; 1.9% of 340,000 active; active means well fitted falling curve with a large enough effect; inconclusive means small, poorly fitted or top-dose-only effect; inactive means no such curve, though single readings can be large or run the other way; further: potency means the concentration at half of the fitted maximal effect; the source files actives as falling curves though it sought activators and does not explain the sign; nearly all actives have a fitted effect of over 65% in size
#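 Buffer: 100 mM Tris/HCl pH8, 100 mM KCl, 0.05% low protease BSA, 2.5% glycerol, 0.01% Tween-20. ClpP 10 microg/mL final; 20 min RT; delta FRET normalized to ADEP and DMSO controls.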
# MLL CXXC-DNA inh: inhibitors of human MLL CXXC domain-DNA interaction | Q03164 | MLL-CXXC / FITC-HOXA9 DNA fluorescence polarization | Potency, µM (doses to about 115 µM), for inactives: at the top dose activity change, negative = inhibition, usual class: inhibitors | 0.037% of 290,000 active; active means well fitted inhibition curve with a large enough effect in the polarisation, with a control signal flat, not every such curve was filed as active; inconclusive means small, poorly fitted or top-dose-only effect, or effect the other way, or a change in a side signal; inactive means no such curve, though single readings can be large or run the other way; the % refers to the polarisation; further: potency means the concentration at half of the fitted maximal effect
#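 Fluorescence polarization: 7 uM MLL-CXXC (stock) preincubated 5 min with compounds, then 50 nM fluorescein-HOX-A9 DNA (stock) added; 30 min ambient. Buffer 50 mM Tris-HCl pH 7.5, 50 mM NaCl, 1 mM DTT, 0.05% BSA.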
# Menin MLL FP TR: menin-MLL binding inhibition, Texas Red mutant peptide | O00255 | Menin + Texas Red MLL mutant peptide, fluorescence polarization | Potency, µM (titrated, usually from 61.6 µM), for the others: at the highest dose FP activity change, negative = inhibition, usual class: inhibitors | 0.23% of 270,000 active | AID 1768; active means well fitted inhibition curve with a large enough effect in the polarisation, with a control signal flat, not every such curve was filed as active; inconclusive means small, poorly fitted or top-dose-only effect, or effect the other way, or a change in a side signal; inactive means no such curve, though single readings can be large or run the other way; the % refers to the polarisation; further: potency means the concentration at half of the fitted maximal effect; % of control where 0% means no effect
# p53 reactivator: re-activators of mutant p53; H1299 p53-A138V BP100-luciferase reporter, luminescence, 24 h; Potency, µM (doses to about 92.2 µM), inactives show at the top dose activity change, positive = activation, usual class: activators; 0.063% of 320,000 active; AID 504706; active means well fitted activation curve with a large enough effect; inconclusive means small, poorly fitted or top-dose-only effect; inactive means no such curve, though single readings can be large or run the other way; further: potency means the concentration at half of the fitted maximal effect; % of control where 0% means no effect; nearly all actives have a fitted effect of over 45% in size
#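 H1299 (p53-null), stable ts p53-A138V + BP100-Luc; 1000 cells/well, Opti-MEM/10% FBS; cpd 4 pt, 1:5; 24 h, 37 deg C, 5% CO2; detection reagent 10 min RT; luminescence.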
# An asterisk follows results filed as active; ? = inconclusive; / = no result given; [ ] = dose if it differs, or a comment.
SMILES,Menin-MLL FL inh,ClpP mod,MLL CXXC-DNA inh,Menin MLL FP TR,p53 reactivator
N#C/C(=C\c1c(Cl)cccc1Cl)c1nc2ccccc2[nH]1,-1,-14%,9%,58%,4%
Cc1ccc(CNC(=O)c2cccn2-c2nnc(N3CCCCC3)s2)cc1,/,-5%,/,/,/
Cc1ccc2c(c1C)OC(=O)CC2(C)C,/,32µM*,5%,1%,5%
COc1ccc(NC(=O)c2cc(-c3ccc(OC)c(OC)c3)on2)cc1OC,2,22µM*,1%,-10%,2%
CC(C)CN1C(=O)c2ccc(NC(=O)c3ccccc3F)cc2C1=O,1,32µM*,9%,10%,8%
CCc1nnc(NC(=O)CCC(=O)N2CCN(c3ccccn3)CC2)s1,7,18µM*,6%,3%,0%
COc1cc(N(C)C)c(OC)cc1/C=C/c1ccnc2ccccc12,/,0%,/,/,/
Cc1cccc(NC(=O)N[C@@H](C)C(=O)O)c1,2,16µM*,-3%,0%,-1%
O=C1c2cccc3cccc(c23)C(=O)N1c1ccc(O)cc1,0,-5%,-2%,1%,-35%
CC(C)(C)c1ccc(-c2c(C#N)c(N)nc3c2CCCC3)s1,2,32µM*,0%,-14%,6%
NCCN(Cc1ccc(Cl)c(Cl)c1)c1ccc(Br)cn1,/,-7%,/,/,/
COc1cc(OC)c(NC(=O)CCn2cccn2)cc1Cl,/,0%,/,/,/
COc1ccc(C2Nc3ccccc3C(=O)N2c2ccc(F)cc2)cc1CSc1ccccn1 (stereo not given),-1,8.9µM*,3%,-19%,?
Fc1ccc(C2=CC(c3ccc(Br)o3)n3ncnc3N2)cc1 (stereo not given),?,32µM*,7%,22%,5%
COc1cccc2c1C(=O)/C(=C/c1ccc(N(C)C)cc1)C2,/,-1%,/,/,/
O=C(COc1ccccc1C(=O)Nc1ccccc1)Nc1ccc(Br)cc1,/,-5%,/,/,/
C=C1C=C(C(F)F)n2ncc(C(=O)N3CCN(c4ccccc4)CC3)c2N1,/,2%,/,/,/
Cc1cccc(NC(=O)Cn2c(/C=C/c3ccccc3)nc3ccccc32)c1,4,32µM*,-2%,?,?
C[C@H]1Cc2c(-c3ccccc3)nc3c(c2CO1)CN(S(=O)(=O)c1ccc(C#N)cc1)CC3,1[11.7 µM],/,/,0%[11.7 µM],/
O=C(NCc1ccc(F)cc1)c1ccc(S(=O)(=O)Nc2cccc(C(F)(F)F)c2)cc1,3,14µM*,2%,?,5%
Cc1cccc(C(=O)NCC(=O)N2CCN(c3ccccn3)CC2)c1,/,28µM*,/,/,20%
COC(=O)c1sc2ncccc2c1OCc1ccc(Cl)cc1,1,35µM*,98%,0%,7%
CC(C)CNC(=O)COC(=O)c1cc(Cl)cc(Cl)c1N,4,16µM*,8%,1%,-2%
CC1=Nc2ccc(C)c3nc(C)cc(c23)N1c1ccc(C)cc1,/,-17%,/,/,/
COc1ccc(CCNC(=O)CCCCn2c(=O)c3ccccc3n(CC(=O)Nc3ccc(C)cc3C)c2=O)cc1OC,/,-6%,/,/,/
SMILES,Menin-MLL FL inh,ClpP mod,MLL CXXC-DNA inh,Menin MLL FP TR,p53 reactivator
CC(C)CC(=O)N1C/C=C\C[C@@H](c2ccc(Cl)cc2)N(Cc2ccc(Cl)cc2)C(=O)[C@@H]1Cc1ccccc1,/,1%,/,/,/
CCOC(=O)Cc1c(C)nc2c(-c3cccc(Br)c3)c[nH]n2c1=O,2,14µM*,-9%,?,3%
CCCC[C@H](NC(C)=O)C(=O)N[C@@H](CCC(=O)O)C(=O)N[C@@H](Cc1cnc[nH]1)C(=O)N[C@H](Cc1ccccc1)C(=O)N[C@@H](CCCN=C(N)N)C(=O)N[C@H](Cc1c[nH]c2ccccc12)C(=O)NCC(N)=O,1,/,/,10%,/
CN1CCN(c2nc(-c3cccnc3)nc3ccccc23)CC1,2,25µM*,0%,-6%,-7%
COc1cc(CC(=O)Nc2ccc(N3CCOCC3)cc2)cc(OC)c1OC,0,/,-4%,8%,0%
CC1(C)NC(=S)NC1=S,/,-2%,/,/,/
C=C(Cl)COc1ccc2c(CCCC)cc(=O)oc2c1,-1,28µM*,14%,/,4%
Cc1cccc(C)c1Nc1c(-c2ccccc2F)nc2cccc(C)n12,/,32µM*,/,/,/
C=CCNC(=O)C1CCN(c2nc(C)cc(-c3ccccc3)n2)CC1,2,25µM*,5%,-1%,21%
O=C(Cn1c(=O)nc(-c2ccccc2)c2ccccc21)NCc1ccccc1Cl,/,-7%,/,/,/
COC(=O)Cc1c(C)c2ccc(OCC(=O)N3CCCC3)c(C)c2oc1=O,/,?,0%,/,-1%
O=C1CC2(CCN(C(=O)C3CC(=O)N(c4ccccc4)C3)CC2)Oc2ccccc21 (stereo not given),/,32µM*,/,/,-3%
CCc1ccc(-n2nc(C)c3c(C(=O)Nc4ccc(Cl)cc4)cc(C)nc32)cc1,/,1%,/,/,/
c1ccc(-c2nnc(-c3ccco3)n2-c2ccccc2)cc1,1,22µM*,4%,-2%,-14%
CC(=O)N=C1SC2CS(=O)(=O)CC2N1c1c(Cl)cccc1Cl (stereo not given),0,32µM*,5%,4%,1%
O=c1[nH]c2ccc(S(=O)(=O)N3CCN(C4CCCCC4)CC3)cc2[nH]c1=O,3,28µM*,5%,2%,10%
Cc1nc2c(C(=O)NCc3ccco3)cnn2c(C)c1Cc1ccc(F)cc1Cl,1,32µM*,-12%,?,-13%
